The values that follow come from PubChem BioAssay (EPA / NIEHS).

Active and inactive are the calls of the source. How the source made its calls: active means hit-call score of the fitted dose curve at least 0.9, where 1 is the maximum; inactive means score below 0.9.

Holding throughout (settings): mRNA level, 48 h; actives raise or lower the signal
Read-out in test [1]: Bcl-2 (BID) gene, BID (gene 637)
The experiment in a line: LTEA_HepaRG_BID: Life Technologies and Expression Analysis (LTEA) Assay for Bcl-2 (BID) gene using HepaRG (AID 2283476). In outline: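 HepaRG, 48 h exposure, 8-pt half-log series, top 100 uM, 0.5% DMSO vehicle, duplicates. Readout: BID mRNA by TaqMan qRT-PCR; housekeeping-normalized; bidirectional curve fit vs DMSO baseline.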

Read-out in another test: Caspase-3 (Homo sapiens) (UniProt P42574)
Put plainly: LTEA_HepaRG_CASP3: Life Technologies and Expression Analysis (LTEA) Assay for cysteine-aspartic acid protease (CASP3) using HepaRG (AID 2283477). In outline:
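HepaRG, 48 h exposure, 8 conc. (top 100 uM, half-log steps, duplicate), 0.5% DMSO vehicle; qRT-PCR of CASP3 transcript, housekeeping-normalised (ACTB/GAPDH/POLR2A); bidirectional curve fit vs DMSO baseline.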

Read-out in test [2]: Cytochrome P450 (CYP24A1), CYP24A1 (gene 1591)
Put plainly: LTEA_HepaRG_CYP24A1: Life Technologies and Expression Analysis (LTEA) Assay for Cytochrome P450 (CYP24A1) using HepaRG (AID 2283478). In outline: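 qRT-PCR read-out: CYP24A1 transcript levels normalized to three housekeeping genes, bidirectional curve fits against 0.5% DMSO baseline. Human HepaRG cells treated 48 h with chemicals at eight concentrations from 100 uM in half-log steps.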

Read-out in test [3]: Cytochrome P450 (CYP1A2), CYP1A2 (gene 1544)
Put plainly: LTEA_HepaRG_CYP1A2: Life Technologies and Expression Analysis (LTEA) Assay for Cytochrome P450 (CYP1A2) using HepaRG (AID 2283479). The procedure, abridged: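 HepaRG, 48 h exposure, top 100 uM, half-log 8-pt, 0.5% DMSO vehicle, duplicates. Readout: TaqMan qRT-PCR of CYP1A2 mRNA, housekeeping-normalized (ACTB/GAPDH/POLR2A). Gain/loss fit relative to DMSO baseline.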

Read-out in test [4]: cysteine-aspartic acid protease (CASP8), CASP8 (gene 841)
The experiment in a line: LTEA_HepaRG_CASP8: Life Technologies and Expression Analysis (LTEA) Assay for cysteine-aspartic acid protease (CASP8) using HepaRG (AID 2283480). In outline: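 qRT-PCR readout of CASP8 mRNA, normalized to three housekeeping genes, after 48 h chemical exposure of HepaRG cells; 8-point half-log series, top 100 uM, 0.5% DMSO vehicle. Bidirectional curve fitting against DMSO baseline.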

Read-out in test [5]: Cytochrome P450 (CYP2B6), CYP2B6 (gene 1555)
The experiment in a line: LTEA_HepaRG_CYP2B6: Life Technologies and Expression Analysis (LTEA) Assay for Cytochrome P450 (CYP2B6) using HepaRG (AID 2283481). In outline: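 Read-out is CYP2B6 mRNA by TaqMan qRT-PCR, normalized to three housekeeping genes and fitted bidirectionally against 0.5% DMSO baseline. Human HepaRG cells received test chemicals for 48 h, top concentration 100 uM, half-log dilutions.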

Read-out in test [6]: Cytochrome P450 2C19 (Homo sapiens) (UniProt P33261)
The experiment in a line: LTEA_HepaRG_CYP2C19: Life Technologies and Expression Analysis (LTEA) Assay for CYP2C19 using HepaRG (AID 2283482). In outline: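 HepaRG, 48 h chemical exposure, 8-pt half-log series from 100 uM in 0.5% DMSO, duplicates. Readout: CYP2C19 mRNA by TaqMan qRT-PCR, housekeeping-normalized. Bidirectional fit vs DMSO baseline; phenobarbital 1mM as induction control.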

Read-out in a further test: CYP2C8 (gene 1558)
The experiment in a line: LTEA_HepaRG_CYP2C8: Life Technologies and Expression Analysis (LTEA) Assay for CYP2C8 using HepaRG (AID 2283483). In outline:
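HepaRG (human liver line), 48 h chemical exposure, 8-pt half-log series from 100 uM, 0.5% DMSO vehicle. Readout: CYP2C8 transcript by qRT-PCR, housekeeping-normalized. Bidirectional fit vs DMSO baseline.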

Read-out in a further test: CYP2C9 (gene 1559)
The experiment in a line: LTEA_HepaRG_CYP2C9: Life Technologies and Expression Analysis (LTEA) Assay for CYP2C9 using HepaRG (AID 2283484). The procedure, abridged:
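HepaRG, 48 h dosing, 8-pt half-log series, top 100 uM, 0.5% DMSO vehicle. Read-out: CYP2C9 transcript by TaqMan qRT-PCR, housekeeping-normalized (ACTB/GAPDH/POLR2A). Gain or loss fitted vs DMSO baseline.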

Read-out in another test: CYP2E1 (gene 1571)
The experiment in a line: LTEA_HepaRG_CYP2E1: Life Technologies and Expression Analysis (LTEA) Assay for CYP2E1 using HepaRG (AID 2283485). In outline: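 CYP2E1 transcript was measured by TaqMan qRT-PCR in human HepaRG cultures after 48 h chemical exposure (top 100 uM, half-log steps, 0.5% DMSO vehicle). Housekeeping-gene normalization; gain or loss fitted relative to DMSO baseline.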

Read-out in the next test: CYP4A11 (gene 1579)
Put plainly: LTEA_HepaRG_CYP4A11: Life Technologies and Expression Analysis (LTEA) Assay for CYP4A11 using HepaRG (AID 2283486). In outline: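 CYP4A11 transcript levels were quantified by TaqMan qRT-PCR after HepaRG human liver cells were treated for 48 hours with test chemicals (top 100 uM, half-log dilutions, 0.5% DMSO). Gain or loss of signal was fitted relative to DMSO.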

Read-out in test [7]: Cytochrome P450 3A4 (Homo sapiens) (UniProt P08684)
Put plainly: LTEA_HepaRG_CYP3A4: Life Technologies and Expression Analysis (LTEA) Assay for CYP3A4 using HepaRG (AID 2283487). The procedure, abridged: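 CYP3A4 transcript measured by TaqMan qRT-PCR and normalized to three housekeeping genes after 48 h chemical exposure of human HepaRG cells. Top concentration 100 uM, half-log steps, 0.5% DMSO vehicle; gain or loss fitted against DMSO baseline.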

Read-out in test [8]: Pro-epidermal growth factor (Homo sapiens) (UniProt P01133)
Put plainly: LTEA_HepaRG_EGF: Life Technologies and Expression Analysis (LTEA) Assay for Epidermal growth factor (EGF) using HepaRG (AID 2283489). In outline:
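qRT-PCR readout of EGF transcript after 48 h chemical exposure of HepaRG cells; eight concentrations from 100 uM down in half-log steps, duplicate wells, 0.5% DMSO vehicle. Bidirectional curve fitting against DMSO baseline.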

Read-out in test [9]: Ezrin (EZR), EZR (gene 7430)
Put plainly: LTEA_HepaRG_EZR: Life Technologies and Expression Analysis (LTEA) Assay for Ezrin (EZR) using HepaRG (AID 2283491). In outline:
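HepaRG, 48 h chemical exposure, 8-pt half-log series from 100 uM, 0.5% DMSO vehicle, duplicates. Read-out: EZR mRNA by TaqMan qRT-PCR (Fluidigm array), housekeeping-normalized; bidirectional curve fit vs DMSO baseline.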

Read-out in a further test: CYP3A5 (gene 1577)
Put plainly: LTEA_HepaRG_CYP3A5: Life Technologies and Expression Analysis (LTEA) Assay for CYP3A5 using HepaRG (AID 2283493). In outline: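 qRT-PCR read-out: CYP3A5 transcript in HepaRG lysates, housekeeping-normalized (ACTB/GAPDH/POLR2A), fitted bidirectionally against 0.5% DMSO baseline. Exposure 48 h, eight half-log concentrations up to 100 uM, duplicates.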

Read-out in test [10]: Fatty Acid-Binding Protein 1 (FABP1), FABP1 (gene 2168)
Put plainly: LTEA_HepaRG_FABP1: Life Technologies and Expression Analysis (LTEA) Assay for Fatty Acid-Binding Protein 1 (FABP1) using HepaRG (AID 2283494). In outline:
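qRT-PCR readout of FABP1 transcript (normalized to three housekeeping genes) after 48 h chemical exposure of HepaRG cells; eight concentrations, half-log steps, max 100 uM, 0.5% DMSO vehicle; gain or loss fitted relative to DMSO baseline.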

Read-out in test [11]: Cytochrome P450 4A22 (Homo sapiens) (UniProt Q5TCH4)
Put plainly: LTEA_HepaRG_CYP4A22: Life Technologies and Expression Analysis (LTEA) Assay for Cytochrome P450 4A22 (CYP4A22) using HepaRG (AID 2283495). In outline:
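HepaRG, 48 h post-plating -> serum-free induction medium; dosed 48 h, duplicate, 8 conc. (100 uM top, half-log), 0.5% DMSO. Readout: CYP4A22 mRNA by qRT-PCR, ACTB/GAPDH/POLR2A normalization; gain/loss fit relative to DMSO.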

Read-out in test [12]: Early growth response protein 1 (EGR1) transcription factor, EGR1 (gene 1958)
The experiment in a line: LTEA_HepaRG_EGR1: Life Technologies and Expression Analysis (LTEA) Assay for Early growth response protein 1 (EGR1) transcription factor using HepaRG (AID 2283490). The procedure, abridged:
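HepaRG, 48 h exposure, 8-pt half-log series from 100 uM, 0.5% DMSO vehicle; EGR1 transcript by TaqMan qRT-PCR (Fluidigm array), housekeeping-normalized; bidirectional fit relative to DMSO baseline.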

Chain of Caspase-3 (Homo sapiens) (P42574 whole entry, looked up): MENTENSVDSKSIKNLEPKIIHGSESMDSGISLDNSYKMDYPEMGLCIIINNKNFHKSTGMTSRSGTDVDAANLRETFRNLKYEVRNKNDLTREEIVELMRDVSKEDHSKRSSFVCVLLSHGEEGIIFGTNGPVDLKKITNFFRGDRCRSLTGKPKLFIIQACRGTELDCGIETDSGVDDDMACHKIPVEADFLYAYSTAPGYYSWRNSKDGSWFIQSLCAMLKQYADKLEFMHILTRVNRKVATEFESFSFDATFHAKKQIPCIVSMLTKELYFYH
Chain of Cytochrome P450 3A4 (Homo sapiens) (P08684 whole entry, looked up): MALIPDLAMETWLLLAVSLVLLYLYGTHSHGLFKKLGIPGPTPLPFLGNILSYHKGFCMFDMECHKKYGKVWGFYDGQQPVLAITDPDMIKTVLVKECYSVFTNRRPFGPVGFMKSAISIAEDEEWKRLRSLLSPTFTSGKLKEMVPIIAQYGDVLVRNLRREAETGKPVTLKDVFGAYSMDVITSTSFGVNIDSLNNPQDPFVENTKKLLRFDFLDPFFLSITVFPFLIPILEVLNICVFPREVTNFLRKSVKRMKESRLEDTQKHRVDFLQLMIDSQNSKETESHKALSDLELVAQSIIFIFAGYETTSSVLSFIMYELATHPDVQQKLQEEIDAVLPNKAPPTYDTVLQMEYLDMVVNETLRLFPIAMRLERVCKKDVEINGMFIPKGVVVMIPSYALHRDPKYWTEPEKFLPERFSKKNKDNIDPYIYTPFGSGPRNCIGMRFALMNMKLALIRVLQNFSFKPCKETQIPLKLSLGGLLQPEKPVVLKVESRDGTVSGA
Chain of Cytochrome P450 2C19 (Homo sapiens) (P33261 whole entry, looked up): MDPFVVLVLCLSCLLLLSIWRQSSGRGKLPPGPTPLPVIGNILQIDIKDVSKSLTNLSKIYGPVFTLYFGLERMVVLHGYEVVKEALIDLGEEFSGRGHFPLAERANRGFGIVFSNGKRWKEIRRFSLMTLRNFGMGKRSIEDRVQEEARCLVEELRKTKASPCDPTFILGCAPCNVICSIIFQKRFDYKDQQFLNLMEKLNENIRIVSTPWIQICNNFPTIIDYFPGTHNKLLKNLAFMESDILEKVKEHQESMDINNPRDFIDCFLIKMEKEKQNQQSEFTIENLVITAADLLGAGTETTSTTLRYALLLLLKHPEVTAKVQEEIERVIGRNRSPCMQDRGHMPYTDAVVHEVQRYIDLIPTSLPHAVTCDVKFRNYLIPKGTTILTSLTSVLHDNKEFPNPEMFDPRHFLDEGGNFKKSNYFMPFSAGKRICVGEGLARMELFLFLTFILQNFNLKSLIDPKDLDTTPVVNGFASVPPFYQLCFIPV

Take `CC1(C)CON(Cc2ccccc2Cl)C1=O`: the outcome (in test [1]; in the test with Caspase-3 (Homo sapiens); in test [2]; in test [3]; in test [4]; with CYP2C9 (gene 1559)) was inactive. Further, the outcome (with CYP4A11 (gene 1579); in [8]; in test [9]; in the test with CYP3A5 (gene 1577); in [10]; in [11]) was inactive. The AC50 in test [5] was 2.45 µM (active); in test [6], 6.15 µM (active); with CYP2C8 (gene 1558) it was 12.8 µM (active); with CYP2E1 (gene 1571), 31.4 µM (active); in test [7], 5.64 µM (active).
Regarding `C=CCOC(=O)C(C)(C)OC(=O)c1cc(-n2c(=O)cc(C(F)(F)F)n(C)c2=O)ccc1Cl`, the compound was called inactive (in [1]; with Caspase-3 (Homo sapiens); in [2]; in [3]; in test [4]; in test [6]). The outcome (in the test with CYP2C8 (gene 1558); with CYP2C9 (gene 1559); in the test with CYP2E1 (gene 1571); with CYP4A11 (gene 1579); in [8]; in test [9]) was inactive. Besides, the result (with CYP3A5 (gene 1577); in [10]; in [11]) was inactive. Besides, the figures for the AC50 in [5] and in test [7] were 6.65 µM (active) and 16.6 µM (active), respectively.
Turning to `O=C1C2CC=CCC2C(=O)N1SC(Cl)(Cl)Cl` (centres undefined), the result (in test [1]; in the test with Caspase-3 (Homo sapiens); in [2]; in [3]; in test [4]; in test [5]) was inactive. In addition, the result (in [6]; with CYP2C8 (gene 1558); with CYP2C9 (gene 1559); with CYP2E1 (gene 1571); with CYP4A11 (gene 1579); in [7]) was inactive. The compound was classed as inactive (in [8]; in [9]; with CYP3A5 (gene 1577); in test [10]; in test [11]).
With `COCC(C)N(C(=O)CCl)c1c(C)csc1C` (centres undefined), the call (in [1]; in the test with Caspase-3 (Homo sapiens); in test [2]; in test [3]; in test [4]; in [6]) was inactive. For the same compound, the call (with CYP2C8 (gene 1558); with CYP2C9 (gene 1559); with CYP4A11 (gene 1579); in test [12]; in test [9]; with CYP3A5 (gene 1577)) was inactive. Further, the AC50 in test [5] is 2.05 µM (active); with CYP2E1 (gene 1571) it was 64.6 µM (active); in test [8] it was 50 µM (active); in [10] it was 50 µM (active).
`CC(C)Oc1cccc(NC(=O)c2ccccc2C(F)(F)F)c1`: the call (in [1]; with Caspase-3 (Homo sapiens); in [2]; in test [4]; with CYP2C9 (gene 1559); in the test with CYP4A11 (gene 1579)) was inactive. Moreover, the call (in test [8]; in test [12]; in [9]; with CYP3A5 (gene 1577); in test [10]; in [11]) was inactive. Also, the AC50 in test [3] was 80 µM (active); in test [5], 33 µM (active); in test [6], 40.2 µM (active); with CYP2C8 (gene 1558), 50 µM (active); with CYP2E1 (gene 1571), 84.4 µM (active).

One may read the AC50 as the concentration giving half of the maximal activity seen.
